# Publication PMC4336329 (PLoS ONE, 2015)
# Hit rate of the full screen: of about 310,000 compounds, about 2,200 (0.71%) showed an effect of 50% or more. The effect is printed as a negative number. Many of the other results were omitted from the sample, so strong results are more common in it than they were.
# Biological target: human ether-à-go-go-related gene (hERG) potassium channel (human, UniProt Q12809)
# Assay: primary screen, population patch clamp on CHO cells stably expressing hERG; higher = less effect of the substance
# Experimental: Briefly, Chinese hamster ovary (CHO) cells stably expressing the hERG channel were dislodged from tissue culture flasks and dispensed into PPC plates. […] During the recording, background leak currents were estimated by a 100 ms step to -80 mV from an initial holding potential of -70 mV and subtracted from the subsequent current measurement. The campaign was conducted in two phases using slight differences in recording protocol. In the first phase, the initial voltage pulse used a 100 ms step to -30 mV from a holding potential of -70 mV, a 2 s conditioning step to +25 mV, and a 2 s test step to -30 mV. During the second phase of the screen, the potential during the conditioning step was raised to +45 mV. In both phases of the campaign, a secondary voltage pulse was applied using the same parameters as the second phase initial pulse. The initial and secondary pulses were applied in the absence of compound, and upon application of 1 μM and 10 μM test concentrations. Small molecule effects on hERG current density were quantified by […].
# Chain of human ether-à-go-go-related gene (hERG) potassium channel (Q12809 whole entry, looked up): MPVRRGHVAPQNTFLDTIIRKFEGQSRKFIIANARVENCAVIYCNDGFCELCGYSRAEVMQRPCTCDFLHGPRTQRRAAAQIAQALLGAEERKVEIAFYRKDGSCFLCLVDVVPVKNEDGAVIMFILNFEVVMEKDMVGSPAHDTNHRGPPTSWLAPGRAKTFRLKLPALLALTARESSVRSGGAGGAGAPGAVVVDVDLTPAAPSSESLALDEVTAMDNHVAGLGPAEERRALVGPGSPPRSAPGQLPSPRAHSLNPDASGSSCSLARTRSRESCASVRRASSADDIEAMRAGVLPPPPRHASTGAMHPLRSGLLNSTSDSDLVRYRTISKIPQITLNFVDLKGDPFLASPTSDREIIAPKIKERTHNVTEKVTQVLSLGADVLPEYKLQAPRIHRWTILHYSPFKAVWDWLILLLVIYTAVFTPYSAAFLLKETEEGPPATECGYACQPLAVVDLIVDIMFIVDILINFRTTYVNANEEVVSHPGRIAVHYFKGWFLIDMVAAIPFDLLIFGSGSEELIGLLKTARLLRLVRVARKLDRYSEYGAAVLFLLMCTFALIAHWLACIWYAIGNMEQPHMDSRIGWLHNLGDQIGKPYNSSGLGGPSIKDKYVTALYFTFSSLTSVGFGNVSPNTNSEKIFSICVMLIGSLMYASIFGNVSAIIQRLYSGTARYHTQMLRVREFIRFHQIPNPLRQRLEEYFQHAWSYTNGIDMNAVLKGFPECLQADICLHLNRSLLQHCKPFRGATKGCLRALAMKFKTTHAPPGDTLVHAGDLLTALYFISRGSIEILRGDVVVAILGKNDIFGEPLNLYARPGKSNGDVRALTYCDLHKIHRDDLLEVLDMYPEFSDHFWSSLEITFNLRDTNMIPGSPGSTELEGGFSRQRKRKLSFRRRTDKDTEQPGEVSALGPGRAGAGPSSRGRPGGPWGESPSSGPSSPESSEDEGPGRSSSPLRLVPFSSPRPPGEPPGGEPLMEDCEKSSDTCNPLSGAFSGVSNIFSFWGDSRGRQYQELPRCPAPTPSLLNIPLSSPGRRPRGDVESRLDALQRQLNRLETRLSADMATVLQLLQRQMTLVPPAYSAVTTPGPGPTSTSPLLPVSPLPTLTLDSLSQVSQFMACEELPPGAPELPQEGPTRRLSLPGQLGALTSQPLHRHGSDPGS
row,SMILES,"hERG current change (%, negative = inhibition) at 1uM"
1,Cc1nn(CC(=O)Nc2c(C)n(C)n(-c3ccccc3)c2=O)c(C)c1[N+](=O)[O-],8.99%
2,CN1CCN(c2ccccc2NC(=O)c2ccc(-c3cccc([N+](=O)[O-])c3)o2)CC1,-0.213%
3,CNc1sc(C(=O)c2ccc(F)cc2)c(N)c1-c1nc2ccccc2s1,5.15%
4,O=C(NCCCN1CCOCC1)/C(=C/c1ccc(F)cc1)NC(=O)c1ccccc1,-46.5%
5,COc1ccc(S(=O)(=O)N(C)CC(=O)N2CCOCC2)cc1,-2.22%
6,OC1CCN(C(c2ccc3ncccc3c2)c2nnnn2C2CCCCC2)CC1 (stereo not drawn),-5.3%
7,CS(=O)(=O)NCc1nnc(SCc2c(F)cccc2Cl)o1,-1.52%
8,O=C(C[n+]1cn(C(F)F)c2ccccc21)c1ccc(Br)cc1.[Br-],3.52%
9,CCN1CCN(c2c(Cl)cccc2NC(=O)c2ccc(Br)o2)CC1,-59.3%
10,CCOc1cc2[nH]c(=S)n(Cc3ccc(C)o3)c(=O)c2cc1OCC,-3.56%
11,CC(C)(C)c1ccc(-n2ncc3c2CCCC3NC(=O)c2csnn2)cc1 (stereo not drawn),9.11%
12,O=C(NCc1ccco1)C(NS(=O)(=O)c1cccc2nsnc12)c1ccccc1 (stereo not drawn),7.81%
13,C[C@H](NC(=O)c1nc[nH]c1C(=O)N[C@@H](Cc1ccccc1)C(=O)OCc1ccccc1)C(=O)OC(C)(C)C,10.7%
14,COC(=O)COc1ccc(S(=O)(=O)N2CCOCC2)cc1,13.1%
15,O=C1c2ccsc2SCCN1Cc1cccc(Cl)c1,8.86%
16,O=[N+]([O-])c1ccc(N2CCN(C(=S)Nc3ccc(F)cc3)CC2)cc1,-23.8%
17,O=C(Nc1ccc2oc(=O)ccc2c1)c1cccnc1Cl,-2.76%
18,CCOC(=O)C(CC)Sc1nc2c(c(=O)[nH]c(=O)n2C)n1CCc1ccccc1 (stereo not drawn),-30.9%
19,Cc1ccc2nc(-c3ccc4c(c3)OCCO4)cn2c1,15.7%
20,COCCCNCCCCOc1ccc(Br)cc1C.O=C(O)C(=O)O,-24%
21,COc1ccc(CN2CCNC(=O)C2CC(=O)N(C)Cc2nccs2)c(OC)c1 (stereo not drawn),13.1%

row,SMILES,"hERG current change (%, negative = inhibition) at 1uM"
1,Cl.Cn1c(=N)n(CC(O)c2ccco2)c2ccccc21 (stereo not drawn),1.97%
2,Clc1ccc(C[n+]2cc(-c3ccccc3)n3c2CCC3)cc1.[Cl-],7.34%
3,OCCC1CN(Cc2cccn2-c2ccccn2)CCN1Cc1ccccc1 (stereo not drawn),-61.4%
4,O=C(c1nn(Cc2ccccc2)c(=O)c2ccccc12)N1CCN(C/C=C/c2ccccc2)CC1,-38.3%
5,COc1ccc(C[C@H]2CN3C(=NC[C@@H]3C(C)C)N2CCNC(=O)c2ccc(C)c(Br)c2)cc1,-66.8%
6,COc1c2c(cc3c1C(CC(O)Cc1ccccc1)N(C)CC3)OCO2 (stereo not drawn),-14%
7,OCCC1CN(Cc2cnc(-c3ccc(Cl)cc3)nc2)CCN1C1CCCC1 (stereo not drawn),-62%
8,O=C(Nc1ccnn1C1CCN(C2CCCC2)CC1)c1ccccc1Cl,6.27%
9,Cc1cc(C(=O)NC2CC(C)(C)Cc3c2cnn3-c2cccc(F)c2)n(C)n1 (stereo not drawn),3.12%
10,CCCN1CCC(=O)N([C@H](CSc2ccc(OC)cc2)c2ccccc2)CC1,-81.7%
11,O=C(CN1CCN(S(=O)(=O)c2ccc(F)cc2)CC1)Nc1ccc2c(c1)OCO2,-8%
12,COc1cc2c3nnc(-c4ccc(F)cc4)c-3cn(Cc3ccc(F)cc3)c2cc1OC,-5.13%
13,COCCCn1c(=NC(=O)c2ccncc2)c(C#N)cc2c(=O)n3cccc(C)c3nc21,-53.3%
14,CCOC(=O)c1cnc2ccc(OCC)cc2c1NCc1cccnc1.Cl,-75.3%
15,CC1CC(C)CN(CCCNC(=O)Cn2cccc2C(=O)c2ccccc2)C1 (stereo not drawn),-25%
16,O=C(Cn1c(=O)oc2ccccc21)Nc1ccc(Br)cc1,12.5%
17,OC(CNCC1(N2CCCCC2)CCCCC1)COc1ccc(Cl)cc1Cl (stereo not drawn),-74.2%
18,CCOC(=O)C1(Cc2cccc(OC)c2)CCN(Cc2cccn2-c2nccs2)CC1,-77.7%
19,CCN1C(=O)/C(=C2\C=Cc3cc(C)ccc3N2CC)OC1=S,14%
20,O=C(Cn1cnc2c(NC(=O)OCc3ccccc3)ncnc21)NCc1ccccn1,0.393%
21,COc1ccc(C(=O)C[n+]2cn(C(F)F)c3ccccc32)c(F)c1.[Br-],-0.738%

row,SMILES,"hERG current change (%, negative = inhibition) at 1uM"
1,CCCCN(C)CCCNC(=O)c1cc(-c2cccs2)nc2ccccc12,-80.8%
2,COc1ccc(C(=O)NCCc2ccc(C)cc2)cc1OC1CCN(C(C)=O)CC1,9.4%
3,CCCCN(Cc1ccccc1)C1CCN(Cc2ccccc2)CC1,-14.5%
4,Cc1nc(NCCc2ccc(S(N)(=O)=O)cc2)c2c3c(sc2n1)CCC3,11.8%
5,O=C(NC1CC1)c1ccc(S(=O)(=O)NC2CCCCCC2)cc1,2.1%
6,CCN1CCN(C(=O)c2cc3c(=O)n(C)c4ccccc4c3n2C)CC1,8.54%
7,Cc1cccc2cc(CN(Cc3cccs3)Cc3nnnn3Cc3ccccc3)c(=O)[nH]c12,-3.15%
8,CC(C)(C)C1CCC(OC(=O)CN2CCCCC2)CC1 (stereo not drawn),2.3%
9,COc1ccccc1C(=O)Nc1ccnn1C1CCN(C2CCSCC2)CC1,-44.5%
10,Cc1ccc(NC(=O)C(C)Sc2nnc(-c3cccnc3)o2)cc1 (stereo not drawn),14%
11,CCOc1cc(C(=O)NCCc2ccc(S(N)(=O)=O)cc2)cc(OCC)c1OCC,3.65%
12,CCN1CCc2nc3ccccc3c(C(=O)Nc3ccc(F)cc3)c2C1,-81.6%
13,COc1ccc(CN(CCN(C)C)c2ccccn2)cc1.O=C(O)/C=C\C(=O)O,-0.0995%
14,Cc1nnc2ccc(-c3cccc(NC(=O)c4ccco4)c3)nn12,1.54%
15,O=C1CCN(CCc2ccccc2)CCN1[C@H](CO)c1ccccc1,-7.26%
16,CN(C)CCNC(=O)/C(=C/c1ccc(-c2cccc([N+](=O)[O-])c2)o1)NC(=O)c1ccccc1,-37.2%
17,CCOc1ccc2nc(N3CCC(C(=O)N4CCC5(CC4)OCCO5)CC3)sc2c1,6.77%
18,COc1cc(CN(C)CCc2ccccc2)ccc1OCc1ccccc1,-12.2%
19,COc1ccc(CN(C)CC2CCCN(CCc3ccc(Cl)cc3)C2)cc1OC (stereo not drawn),-78.2%
20,COc1ccccc1N(C)S(=O)(=O)c1ccc(Cl)c(C(=O)NC2=NCCS2)c1,21.6%
21,CN1CCN(CC(=O)Nc2c(C(=O)c3ccccc3)oc3ccccc23)CC1,-83.2%

row,SMILES,"hERG current change (%, negative = inhibition) at 1uM"
1,CCOC1(OCC)N=C(N)C2(C#N)C(c3cccc(OC)c3OC)C12C#N (stereo not drawn),3.32%
2,Cc1ccccc1CN1C2=NCCN2c2ccccc21.Cl,-13.7%
3,c1ccc(C(c2nnnn2C2CCCCC2)N2CCc3ccccc3C2)nc1 (stereo not drawn),7.86%
4,OCCC1CN(Cc2cccn2-c2ncccn2)CCN1C1CCCC1 (stereo not drawn),0.978%
5,C=CCn1c(SCC(=O)N(C)C2CCS(=O)(=O)C2)nc2ccccc2c1=O (stereo not drawn),-36.1%
6,COc1ccccc1C(C)Nc1nc(-c2cccnc2)nc2ccccc12 (stereo not drawn),12.2%
7,COc1ccc(C(=O)Oc2ccc(F)cc2C(=O)/C=C/c2ccc(OC)c(OC)c2)cc1,0.79%
8,CN(C)c1ccc(/C=N/NC(=O)c2ccc3c(c2)OCO3)cc1,1.12%
9,Cc1cc([N+](=O)[O-])nn1CC(=O)NNC(=S)Nc1ccc([N+](=O)[O-])cc1,11.8%
10,CCc1cc2c(NCCO)ncnc2s1,14.1%
11,CCOc1ccc(CN(C)CC(=O)NCc2ccc(F)cc2)cc1,-78.6%
12,CCN(CC(=O)NCc1ccc(Cl)cc1)C(=O)NCc1ccc(Cl)cc1,-54.1%
13,CCN1CCN(c2cc(C)c3cc(NC(=S)N(C)Cc4ccccc4)ccc3n2)CC1,-56.7%
14,CCCN1CCC(=O)N([C@H](CO)c2ccccc2)CC1,9.74%
15,Cc1occc1-c1nnc(SCC(=O)NC2CCCC2)n1-c1ccccc1,0.492%
16,CC(C)OCCCn1c(=N)c(S(=O)(=O)c2ccccc2)cc2c(=O)n3ccccc3nc21,-0.118%
17,CCN(CC(=O)Nc1ccc(NC(C)=O)cc1)C(=O)c1sc2nc3n(c(=O)c2c1C)CCC3,10.2%
18,COCCN1Cc2cccc(C(=O)NCc3ccccc3OC)c2C1=O,3.2%
